In the library only some 21% were active in any assay of this set; here they are far more common.
CYP2C9 act: increases human cytochrome P450 2C9 activity | recombinant CYP2C9, luciferin-H conversion, luminescence; stronger effect = higher value; factor 1 = untreated enzyme, 0 = blocked | activation factor at 5 µM | 96,000 compounds, 1.4% hits | AID 1024;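 active means activation factor of 2 or more for CYP2C9 at a 5 µM dose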
CYP2C19 activ: activators of human cytochrome P450 2C19; AID 1025; recombinant CYP2C19, luciferin-H EGE luminescence; stronger effect = higher value; 0 = fully inhibited enzyme, 1 = untreated enzyme; activation factor at 5 µM; 96,000 tested, under 10 active; P33261;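 active means activation factor of at least 2 at 5 µM in the primary screen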
Target sequence (P33261 whole entry, looked up): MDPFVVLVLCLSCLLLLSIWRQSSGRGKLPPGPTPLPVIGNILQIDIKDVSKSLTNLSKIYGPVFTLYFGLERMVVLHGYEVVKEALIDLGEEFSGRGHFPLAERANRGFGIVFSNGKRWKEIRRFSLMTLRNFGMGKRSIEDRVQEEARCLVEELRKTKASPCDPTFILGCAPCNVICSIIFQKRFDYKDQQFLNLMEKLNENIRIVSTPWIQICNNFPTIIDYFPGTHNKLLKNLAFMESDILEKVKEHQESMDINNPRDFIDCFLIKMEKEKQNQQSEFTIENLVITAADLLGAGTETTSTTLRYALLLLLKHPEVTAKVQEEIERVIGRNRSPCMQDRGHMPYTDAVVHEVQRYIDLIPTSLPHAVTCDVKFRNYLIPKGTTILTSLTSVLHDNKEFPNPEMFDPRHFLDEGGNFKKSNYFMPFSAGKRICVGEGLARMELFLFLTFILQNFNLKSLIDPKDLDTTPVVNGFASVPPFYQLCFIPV
CYP2C9 inh: inhibitors of human CYP2C9 | inhibition, % at 5 µM | 96,000 compounds, 20% hits | CYP2C9 Supersomes, luciferin-H conversion, luminescence;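 active means blocking of liver enzyme CYP2C9 beyond about 50% at 5 µM, limit read from the data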
MRP resist rev: reverses drug resistance mediated by MRP. H69AR cells + 2 uM doxorubicin, CellTiter-Glo, 72 h. differential viability (reversal), % at 10 µM. 85,000 compounds, 0.04% hits. AID 602;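 active means viability drop by adding the cancer drug above about 55%, with treated viability meeting a 40% cutoff, limit read from the data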;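 further: larger differential means the compound sensitizes cells more to doxorubicin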
CYP2C19 inh: human CYP2C19 inhibition. CYP2C19 Supersomes, luciferin-H EGE luminescence, 30 min. inhibition, % at 5 µM. 96,000 compounds, 21% hits. AID 778;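 active means CYP2C19 inhibition above a set limit at 5 µM in the primary screen, cut at about 50% in these data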
MRP1 act: activates MRP-1. H69AR cells + doxorubicin, viability rescue, CellTiter-Glo. viability increase, % at 10 µM. 140,000 compounds, 0.61% hits. AID 799;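 active means viability gain under doxorubicin at or above a set limit, the compound median plus 3 SD, cut at about 4.7% in these data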;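 further: MRP-1 overexpressing cells given doxorubicin 25 µM after compound pretreatment; 18-22 h compound pretreatment then 72 h with doxorubicin before readout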
Large screens that a line does not name were inactive.

Cc1ccc(-n2c(C)nc3c(cnn3-c3ccccc3Cl)c2=O)cc1C	CYP2C19 inh 59
COC(=O)CSc1nc(NC(C)C)nc(N2CCOCC2)n1	CYP2C19 inh 50
c1cn(C23CC4CC(CC(C4)C2)C3)cn1	CYP2C9 inh 96, CYP2C19 inh 87
COc1ccccc1CNC(=O)C1CCN(S(=O)(=O)c2c(C)noc2C)CC1	CYP2C9 act 2
Cc1ccc(CSc2nncn2-c2ccccn2)cc1	none (no result: CYP2C9 act, CYP2C19 activ, CYP2C9 inh, CYP2C19 inh)
O=C1CCc2cc(S(=O)(=O)N3CCC(C(=O)NCc4ccccn4)CC3)ccc2N1	none (no result: MRP resist rev)
CC(C)(C)C(=O)C(Cc1ccccc1Cl)n1cncn1 (stereo not given)	CYP2C19 inh 59.5
CCn1ncc(/C=N/NC(=O)c2cc(Cl)ccc2OC)c1C	none (no result: CYP2C9 act, CYP2C19 activ, CYP2C9 inh, MRP resist rev, CYP2C19 inh)
O=C(CC12CC3CC(CC(C3)C1)C2)Nc1cccc2ncccc12	CYP2C19 inh 51
COc1cc(C)c(S(=O)(=O)N2CCOCC2)cc1C	none (no result: CYP2C9 act, CYP2C19 activ, CYP2C9 inh, CYP2C19 inh)
COc1ccc(C2SCC(=O)N2c2c(C)n(C)n(-c3ccccc3)c2=O)cc1OC (stereo not given)	none
COc1cc(-c2nnc(COC(=O)c3cc(C)nc4ccc(C)cc34)o2)cc(OC)c1OC	CYP2C9 inh 88.2, CYP2C19 inh 89.7
COc1cccc(N2CCN(C(=S)NCc3ccco3)CC2)c1	CYP2C9 inh 68, CYP2C19 inh 53 (no result: MRP resist rev)
Cc1nnc(SCC(=O)NCc2ccc3c(c2)OCO3)[nH]c1=O	CYP2C9 inh 68
c1cncc(CNc2cccc(-c3nc4ccccc4[nH]3)c2)c1	none (no result: CYP2C9 act, CYP2C19 activ, CYP2C9 inh, MRP resist rev, CYP2C19 inh)
Clc1ccc2nc(CN3CCCc4ccccc43)cn2c1	CYP2C9 inh 92.7, CYP2C19 inh 87.8
COCCNC(=O)CSc1nc2ccccc2c(=O)n1CCCC(=O)NCc1ccccc1	CYP2C9 inh 70
Cc1c(Br)c([N+](=O)[O-])nn1CC(=O)NCc1ccco1	none (no result: CYP2C9 act, CYP2C19 activ, CYP2C9 inh, MRP resist rev, CYP2C19 inh)
Cc1ccc(OCc2nnc(SCC(=O)Nc3ccc4c(c3)OCCO4)n2Cc2ccco2)cc1	CYP2C9 inh 69
CN(C)C(CNC(=O)c1cccnc1Sc1ccccc1)c1ccco1 (stereo not given)	none
Cc1cccc(N2CCN(C(=O)c3cccn4c(=O)c5c(C)c(C)sc5nc34)CC2)c1C	CYP2C9 inh 96, CYP2C19 inh 92
O=C(CSc1nc2ccccc2[nH]1)N1c2ccccc2Sc2ccccc21	none (no result: CYP2C9 act, CYP2C19 activ, CYP2C9 inh, MRP resist rev, CYP2C19 inh)
O=C(CSc1nc(Cc2ccccc2)nc2ccccc12)Nc1nc2c(s1)CCCC2	CYP2C9 inh 93, CYP2C19 inh 85 (no result: MRP resist rev)
O=C(Nc1ccccc1N1CCOCC1)c1ccccc1[N+](=O)[O-]	none (no result: MRP resist rev)
Cc1ccc(C(=O)O/N=C(\c2ccccc2)c2cccnc2)cc1	none (no result: CYP2C9 act, CYP2C19 activ, CYP2C9 inh, MRP resist rev, CYP2C19 inh)
CN1C(=O)C(CC(=O)NC2CCCCC2)SC1=Nc1ccccc1 (stereo not given)	none (no result: CYP2C9 act, CYP2C19 activ, CYP2C9 inh, MRP resist rev, CYP2C19 inh)
O=C(CSc1ncnc2c1oc1ccccc12)NCC1CCCO1 (stereo not given)	none (no result: CYP2C9 act, CYP2C19 activ, CYP2C9 inh, CYP2C19 inh, MRP1 act)
Clc1ccccc1CN1CCc2sccc2C1	none (no result: CYP2C9 act, CYP2C19 activ, CYP2C9 inh, CYP2C19 inh)
O=C(COC(=O)Cc1ccsc1)NCC1CCCCC1	CYP2C19 inh 57 (no result: MRP resist rev)
Cc1nc(C)c(C(=O)NNC(=O)c2ccc(Br)cc2)s1	none (no result: CYP2C9 act, CYP2C19 activ, CYP2C9 inh, MRP resist rev, CYP2C19 inh)
COc1ccc(-c2nnc(SC(C)C(=O)NNC(=O)c3ccc(C)cc3)o2)cc1 (stereo not given)	none (no result: CYP2C9 act, CYP2C19 activ, CYP2C9 inh, MRP resist rev, CYP2C19 inh)
O=C(OCCOc1ccc(Br)cc1)c1cnccn1	CYP2C19 inh 62
CCOc1ccccc1NC(=O)C1=C(C)NC(=S)NC1c1cccs1 (stereo not given)	none (no result: CYP2C9 act, CYP2C19 activ, CYP2C9 inh, MRP resist rev, CYP2C19 inh)
CC(=O)c1c(C)[nH]c(C(=O)Nc2cccnc2)c1C	CYP2C9 inh 52.2
Cc1ccccc1NC(=O)NC1(C(=O)NCCCN2CCOCC2)CCCCC1	none (no result: CYP2C9 act, CYP2C19 activ, CYP2C9 inh, CYP2C19 inh)
Cc1nc2ccc(NC(=O)c3cccc(S(=O)(=O)N4CC(C)OC(C)C4)c3)cc2s1 (stereo not given)	CYP2C9 inh 66.2, CYP2C19 inh 71.1
CCCN(CC(=O)c1cc(C)n(C)c1C)S(=O)(=O)c1cccc(C(F)(F)F)c1	CYP2C19 inh 76 (no result: MRP resist rev)
CCOC(=O)/C(N=Nc1c(Br)cc(Br)cc1Br)=C(\C)O	none (no result: MRP resist rev)
O=C(CSc1nc(-c2ccco2)cc(C(F)(F)F)n1)Nc1cccnc1	CYP2C9 inh 53.2
C=CCn1c(SCC(=O)Nc2cc3oc4ccccc4c3cc2OC)nnc1-c1cnccn1	CYP2C9 inh 95, CYP2C19 inh 75
COCc1cc(=O)[nH]c(Sc2c(-c3ccccc3)c3ccc(Cl)cc3[nH]c2=O)n1	none (no result: CYP2C9 act, CYP2C19 activ, CYP2C9 inh, MRP resist rev, CYP2C19 inh)
CCNCc1cc(OCC)c(OCC(=O)NCCc2ccccc2)cc1Cl	CYP2C19 inh 88.0 (no result: MRP resist rev)
CCn1c(Cc2ccccc2)nnc1SCC(=O)Nc1ccc2c(c1)OCCO2	CYP2C9 inh 58, CYP2C19 inh 68
O=c1[nH]c2ccccc2c(=O)n1Cc1ccccc1	none
COc1ccc(-c2nc3cc(NC(=O)Cc4ccc(OC)c(OC)c4)ccc3o2)cc1	CYP2C9 inh 55.3, CYP2C19 inh 57.0
CC(C)(C)OC(=O)N[C@@H](Cc1ccccc1)c1nnc(SCC(=O)c2ccc(Cl)cc2)o1	CYP2C9 inh 61, CYP2C19 inh 61
CCc1ccccc1NC(=O)CSc1nc2ccccc2n1CC(=O)N(C)C	CYP2C9 inh 56.1, CYP2C19 inh 79.1
CCOC(=O)c1sc2nc(NC(=O)C3CCCCC3)sc2c1C	none
O=[N+]([O-])c1ccc(N/N=C/c2ccc[nH]2)cc1	none (no result: CYP2C9 act, CYP2C19 activ, CYP2C9 inh, MRP resist rev, CYP2C19 inh)
NC(=O)c1c(NC(NC(=O)c2ccco2)C(=O)c2ccc(Cl)cc2)sc2c1CCCC2 (stereo not given)	none
Cn1cccc1/C=N/n1cnnc1	none
Cc1ccc(C)c(/C(O)=C2\C(=O)C(=O)N(CCCn3ccnc3)C2c2ccncc2)c1 (stereo not given)	CYP2C9 inh 53, MRP1 act 7.3
O=C1C(Cl)=C(N2CCN(Cc3ccccc3)CC2)C(=O)N1Cc1ccccc1	CYP2C9 inh 54.6
CCOC(=O)C1=C(CSc2nc(CC)c(C)cc2C#N)OC(N)=C(C#N)C1c1ccc(OC)cc1 (stereo not given)	none (no result: CYP2C9 act, CYP2C19 activ, CYP2C9 inh, CYP2C19 inh)
Cc1nc(N2CCOCC2)nc(OCCN2CCOCC2)c1[N+](=O)[O-]	none (no result: CYP2C9 act, CYP2C19 activ, CYP2C9 inh, MRP resist rev, CYP2C19 inh)
O=C(COC(=O)CCc1nc2ccccc2s1)Nc1ccc(S(=O)(=O)N2CCOCC2)cc1	CYP2C9 inh 75
Cc1cccc(C2CC(c3ccccc3)Nc3ncnn32)c1 (stereo not given)	CYP2C9 inh 61.1, CYP2C19 inh 98.0

From PubChem BioAssay
